Source: PubChem
Sampled rows, rich in hits. Any-hit rate of the full collection: about 3.7%.
Ecoli rRNA inh: reduced GFP signal of wild-type E. coli, primary screen, bacterial rRNA inhibitor project, GFP/RFP fluorescence, OD600, single point. E. coli WT GFP vs humanized-ribosome RFP mutants, 24 h; hits give low values; DMSO median 0, no signal -100. GFP signal change (wild-type ribosome), % (concentration not given with the values). 1.6% of 350,000 active. AID 720706, 2013;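 active = significant combined selectivity score with lowered wild-type GFP, culture density cut under 30%, mutant RFP and density less affected; inactive = any of these conditions unmet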
esBAF inh: Bmi1 luciferase reporter increase in mESCs, primary screen, esBAF inhibitor project, mouse ES cells, Bmi1 luciferase knock-in, single point | 24 h; 100% = twice the neutral-well signal | reporter increase, % at 12.5 µM | 2% of 350,000 active; in the data active = activation above about 40%; inconclusive = no clear call, values can overlap the other calls;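 also: 0% = median of the plate's neutral control wells and 100% = double that signal; a rise in the Bmi1 reporter signal indicates esBAF inhibition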
AF4-AF9 inh: inhibitors of AF4 peptide binding to AF9, primary screen, biochemical, AlphaScreen, biotin-AF4 peptide, FLAG-AF9, single point. inhibition, % at 10 µM. 0.47% of 350,000 active. Protein AF-9 (Homo sapiens), P42568;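 active = every replicate reaching a set inhibition limit, whatever the replicate mean, cut at about 25% in these data; inconclusive = mean inhibition reaches that limit but some replicates miss it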;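 also: 0% = plate neutral control median and 100% = total signal loss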
MITF act: activators of MITF-driven TRPM1 promoter reporter, primary screen, cell-based, SK-MEL-5, luciferase, single point. activation, % at 12.5 µM. 0.75% of 300,000 active. SK-MEL-5 TRPM1-promoter luciferase, 24 h; % of positive control, neutral wells = 0;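 active = mean activation of at least 80% with every replicate also reaching 80%; inconclusive = mean reaches 80% but some replicate falls short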;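 also: 0% = neutral control wells and 100% = parthenolide positive control wells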
Wnt act: Wnt/beta-catenin pathway activators, primary screen, cell-based, plate reader, single point. 1.2% of 300,000 active. activation, % at 9.35 µM. Wnt/beta-catenin reporter cell assay, activator; in the data active = activation above about 30%, passing the limit was not always enough; inconclusive = no clear call, values can overlap the other calls;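 also: 0% = neutral control wells and 100% = positive control wells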
An asterisk follows results filed as active; i = inactive; ? = inconclusive; . = no result shown.

SMILES	Ecoli rRNA inh	esBAF inh	AF4-AF9 inh	MITF act	Wnt act
CC(OC(=O)c1nc(Cl)ccc1Cl)C(=O)c1ccccc1 (configuration not stated)	1	8	-4	-4	-6
Cc1ccc(S(=O)(=O)N[C@H]2CC[C@@H](CC(=O)NCCc3ccncc3)O[C@H]2CO)cc1	1	-5	0	.	.
CC1=NN(c2ccccc2)C(=O)C1C=Nc1ccc(N(C)C)cc1 (configuration not stated)	2	.	31*	.	-1
CN(CCCC(=O)Nc1ccc(Br)cc1F)S(=O)(=O)c1ccccc1	-22*	-7	-2	1	-3
Cc1noc(C)c1NC(=O)N(C)C[C@@H]1Oc2cc(C#CCC(C)C)ccc2S(=O)(=O)N([C@H](C)CO)C[C@H]1C	1	9	30*	.	.
O=C(/C=C/c1ccc(-c2ccccc2[N+](=O)[O-])o1)c1ccco1	-24	.	15	-8	172*
C[C@H]1CN([C@@H](C)CO)C(=O)c2cc(-c3cccc(C#N)c3)cnc2O[C@H]1CN(C)C(=O)C1CC1	1	-10	-2	.	.
CC(C)NC(=O)N1CCCN(c2nc3ccc(Cl)cc3s2)CC1	-24*	35	5	19	31*
O=C(CN1C(=O)NC2(CCCc3ccccc32)C1=O)c1ccc(F)cc1 (configuration not stated)	-1	-7	-5	11	0
Nn1c(COc2cccc(Cl)c2)nc2ccccc2c1=O	.	44*	.	52	.
CC1CCN(CCNC(=O)C2CCCN(c3ncnc4c3nc3n4CCCCC3)C2)CC1 (configuration not stated)	13	-6	-2	8	-1
COc1cccc(C(=O)Nc2ccc3c(c2)C(=O)N(C)[C@H]2CC[C@@H](CC(=O)NCCCN4CCOCC4)O[C@H]2CO3)c1	0	1	1	.	.
CCN(CC)C(=O)COC(=O)c1ccc(C)c(NC(=O)c2ccco2)c1	-3	.	-6	-4	-2
CCS(=O)(=O)CCSc1nc2ccccc2o1	5	-10	.	0	.
O=C(CNc1cccc(F)c1)N1CCc2ccccc2C1	-8	51*	2	?	36*
CCCc1cc(C(=O)NCc2cccs2)no1	4	54*	-1	.	27
O=C(Nc1ccc(N2CCCCC2)cc1)c1ccc(F)cc1F	.	-29	0	22	44*
Cc1ccc(OC(=O)c2cccc(S(=O)(=O)N(C)C)c2)c(-n2nc3ccccc3n2)c1	.	8	.	30	-4
CC1(C(=O)NS(=O)(=O)c2cccc(C#N)c2)CCN1C(=O)C1(c2ccc(Cl)cc2)CCC1 (configuration not stated)	-15*	-1	-2	.	-3
CNC(=O)C[C@H]1CC[C@H]2[C@@H](COC[C@@H](O)CN2S(=O)(=O)c2cccc(Cl)c2)O1	1	-12	1	.	.
CC(=O)C(=Cc1ccc(Cl)cc1)C(=O)c1ccccc1	-35*	.	4	.	1
O=C(C[C@H]1CC[C@H]2[C@@H](COC[C@H](O)CN2C(=O)Nc2cc(Cl)cc(Cl)c2)O1)N1CCOCC1	i	-4	.	.	.
COc1ccc(OCc2cc(C(=O)N(C)Cc3cc(C4CC4)n[nH]3)no2)c(Cl)c1	-3	68*	-3	90*	18
NS(=O)(=O)c1ccc2nc(NC(=O)CS(=O)(=O)c3ccccc3)sc2c1	11	1	1	16	-2
CCc1ccc(C(=O)Nc2ccc3nc(C)ccc3c2)cc1	6	39	-5	99*	10
SMILES	Ecoli rRNA inh	esBAF inh	AF4-AF9 inh	MITF act	Wnt act
CN1C(=O)CSc2ccc(NC(=O)Nc3ccccn3)cc21	0	.	1	143*	1
Cc1onc(-c2c(Cl)cccc2Cl)c1C(=O)Nc1ccc2c(c1)OCO2	-22*	16	8	7	-2
O=C(NNC(=S)NC(=O)c1ccccc1)c1ccc(O)cc1	-44	2	0	-4	0
O=C(NCc1ccccn1)c1cccc(NS(=O)(=O)c2ccccc2F)c1	.	.	.	-8	-3
CCOC(=O)N1CCN(S(=O)(=O)c2ccc(C(=O)N(CCCN(C)C)c3nc4ccc(Cl)cc4s3)cc2)CC1	-7	-2	4	-53	-2
COc1ccc(C(=O)c2sc(Nc3ccc(NC(C)=O)cc3)nc2C)cc1	-8	9	-17	.	-4
